BoNT F protease – inhibitors of Botulinum neurotoxin F light chain protease; actives 0.22% (n = 360,000); inhibition, % at 10 µM; Multiplex microsphere protease cleavage assay, flow cytometry; AID 588497; in the data active = inhibition above about 35%, passing the limit was not always enough; inconclusive = no clear call, values can overlap the other calls
SSB-PriA inh – inhibitors of Klebsiella pneumoniae PriA binding to SSB C-terminal tail. AlphaScreen SSBct-PriA binding, biotinylated peptide. actives 0.6% (n = 430,000). inhibition, % at 33 µM; in the data active = inhibition mostly above about 37%, no sharp cut-off; inactive = mostly below about 20%
Anthrax LF prot – anthrax lethal factor protease inhibition; P15917; actives 0.12% (n = 360,000); inhibition, % at 10 µM; multiplex microsphere protease cleavage assay, LF
Target sequence (P15917 whole entry, looked up): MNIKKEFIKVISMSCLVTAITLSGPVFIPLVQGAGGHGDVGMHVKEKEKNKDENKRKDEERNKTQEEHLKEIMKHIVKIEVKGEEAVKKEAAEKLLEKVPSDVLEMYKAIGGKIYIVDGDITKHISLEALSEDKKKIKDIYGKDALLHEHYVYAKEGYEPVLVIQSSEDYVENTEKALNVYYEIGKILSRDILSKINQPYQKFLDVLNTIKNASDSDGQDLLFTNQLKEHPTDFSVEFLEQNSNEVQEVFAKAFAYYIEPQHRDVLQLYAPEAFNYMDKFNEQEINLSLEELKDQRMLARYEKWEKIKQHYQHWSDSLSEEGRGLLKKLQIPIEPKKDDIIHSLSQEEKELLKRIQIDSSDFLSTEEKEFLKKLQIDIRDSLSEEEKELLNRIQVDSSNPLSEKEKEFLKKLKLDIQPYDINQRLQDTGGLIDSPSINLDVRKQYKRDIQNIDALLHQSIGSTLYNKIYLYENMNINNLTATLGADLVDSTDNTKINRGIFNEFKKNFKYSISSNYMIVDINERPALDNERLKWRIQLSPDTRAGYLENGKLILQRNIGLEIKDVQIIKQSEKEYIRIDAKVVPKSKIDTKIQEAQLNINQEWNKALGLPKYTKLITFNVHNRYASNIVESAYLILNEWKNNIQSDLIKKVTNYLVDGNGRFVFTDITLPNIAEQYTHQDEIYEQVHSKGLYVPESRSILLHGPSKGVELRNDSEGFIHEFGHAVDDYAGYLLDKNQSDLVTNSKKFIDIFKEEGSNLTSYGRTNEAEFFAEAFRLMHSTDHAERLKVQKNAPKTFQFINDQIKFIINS
BoNT-A LC inh2 – inhibitors of Botulinum neurotoxin A light chain protease | multiplex microsphere protease substrate cleavage, flow cytometry | inhibition, % at 10 µM | actives 0.17% (n = 360,000) | AID 588499
Bead autofluor – counter-screen for toxin protease inhibitors: compound fluorescence. compound autofluorescence counterscreen, microsphere flow cytometry; stronger effect = higher value. fluorescence intensity (concentration not given with the values). actives 3.1% (n = 360,000). AID 624483; in the data active = fluorescence intensity above about 16000; inconclusive = no clear call, values can overlap the other calls
A number is an active result; n = inactive; u = inconclusive; x = not tested or not shown. Hits are enriched below; roughly 3.1% of the tested compounds scored in any of these assays. Cut-off read from the data, not from the text of the source, unless noted: active = inhibition above about 30%; inconclusive = no clear call, values can overlap the other calls; inactive = below that.

SMILES | BoNT F protease | SSB-PriA inh | Anthrax LF prot | BoNT-A LC inh2 | Bead autofluor
O=C(Nc1c(Cl)cc(Cl)cc1C(=O)NCCN1CCOCC1)c1ccc(Cl)cc1Cl | n | n | n | n | 16191
N#Cc1nc(COc2ccccc2)oc1N1CCCC1 | n | n | n | n | n
CCSc1ccc([C@@H]2[C@H]3C(=O)N(CC)C(=O)[C@H]3[C@]3(C(=O)OC)CCCCN23)cc1 | n | n | n | n | 21568
Cc1cc(O)ccc1NC=C1CCCC1=O | x | n | x | x | x
O=C(Nc1ccon1)c1cc2c(s1)CCCC2 | n | n | n | u | 22744
CCOC(=O)Cn1c(=NC(=O)CCCS(=O)(=O)Cc2ccccc2)sc2cc(F)ccc21 | x | n | x | x | x
Cc1ccc(NC(=O)C2CCCN(c3ncccn3)C2)cc1C (stereo not given) | n | n | n | n | n
Cc1ccc(F)cc1NC(=O)C1CCCN(c2ncccn2)C1 (stereo not given) | n | n | n | n | 20027
COc1ccc(NC(=S)Nc2ncccc2C)cc1OC | n | n | n | n | n
O=C1CCC(=O)N1OCCCOc1ccccc1 | n | n | n | n | 17200
O=C(Nc1nc(-c2ccccn2)cs1)c1ccc([N+](=O)[O-])cc1 | x | 102.0 | x | x | x
Clc1ccc(Cl)c(-c2nc3ccccc3s2)c1 | x | n | x | x | x
CCn1c(COc2ccc(C)cc2)nnc1SCC(=O)Nc1cc(OC)ccc1OC | n | n | n | n | 22615
CCNc1oc(-c2ccc(OC)cc2)nc1S(=O)(=O)c1ccc(Br)cc1 | n | n | n | u | 21449
O=C(O)c1ccccc1OCCOCCOc1ccccc1C(=O)O | n | n | n | n | 23112
COc1ccc(N(CC(=O)Nc2cc(C(=O)O)ccc2C)S(=O)(=O)c2c(C)noc2C)cc1 | n | n | n | n | 16981
CC(C)C[C@H](N)c1nnc(SCc2ccc(Cl)cc2)o1 | u | n | n | n | n
COc1ccccc1Oc1coc2c3c(ccc2c1=O)OCN(C1CCS(=O)(=O)C1)C3 (stereo not given) | x | n | x | x | x
COc1ccc(NC(=O)CN2CCC(C(N)=O)CC2)cc1 | n | n | n | n | n
CN(C)[C@H]1N(C(=O)c2ccc(Br)cc2)N=C2c3ccccc3S(=O)(=O)N21 | n | n | n | u | 19842
Nc1ccc2c(c1)Nc1ccccc1CC2 | n | 57.6 | n | n | n
COc1ccc(C(CC(=O)c2ccco2)Sc2cccc3cccnc23)cc1OC (stereo not given) | x | 81 | x | x | x
CCOC(=O)N1CCN(C(=O)COc2ccc(S(=O)(=O)NCC(C)C)cc2C)CC1 | n | n | n | n | 21204
O=S(=O)(Nc1ccc2c(c1)nc1n2CCN(Cc2ccccc2)C1)c1ccc(F)cc1 | n | n | n | n | 24166
COc1ccc(S(=O)(=O)C(CNC(=O)c2cc3ccccc3oc2=O)c2ccco2)cc1 (stereo not given) | x | n | x | x | x
SMILES | BoNT F protease | SSB-PriA inh | Anthrax LF prot | BoNT-A LC inh2 | Bead autofluor
N#Cc1nc(COc2ccc(F)cc2)oc1N1CCCCCC1 | x | 111 | x | x | x
Cc1ccc(C)c(NC(=S)NNC(=O)c2csc(C)c2C)c1 | n | n | n | n | n
Cc1cc2cc(CNC(=O)c3ccc4c(c3)OCO4)ccc2[nH]1 | n | n | n | 67.0 | n
CCCC(=O)NC1=C(C#N)C2(CCCC2)Cc2ccccc21 | n | n | n | u | 17626
CCOC(=O)c1[nH]c(C)c(C(=O)Nc2cccc(Cl)c2C)c1C | n | n | n | n | 19613
NC(=O)c1nn(-c2ccc(Oc3ccccc3)cc2)c(=O)cc1O | n | n | n | n | n
COCCn1nnn(-c2ccc(NC(=O)c3cc(C)on3)cc2)c1=O | x | n | x | x | x
COC(=O)[C@@H](NC(=O)Nc1cccc(OC)c1)C(C)C | n | n | n | n | 21593
O=C(NNC(=O)C1CCCO1)c1ccc([N+](=O)[O-])cc1 (stereo not given) | n | n | n | n | n
O=C(NCc1ccc(F)cc1)C1C2C=CC3(CN(Cc4cccnc4)C(=O)C13)O2 (stereo not given) | n | n | n | n | n
CCOc1cc(C#N)c(NC(=O)CSc2nnnn2-c2ccc(OC)cc2)cc1OCC | n | n | n | n | 22206
O=C(NC(=S)N1CCN(c2ccc(Cl)cc2[N+](=O)[O-])CC1)c1cccs1 | n | 39 | n | n | n
O=C1c2cccc3cccc(c23)C(=O)N1c1ccccc1Cl | n | n | n | n | n
CC(=NCc1ccco1)c1c(O)n(C)c(=O)n(C)c1=O | n | n | n | n | 21713
CN(C(=O)CSc1nc(-c2ccccc2)cn1N)C(c1ccccc1)c1ccccc1 | n | 50 | n | n | 24699
COc1cccc(C(=O)NC(=S)NCc2ccco2)c1 | n | n | n | n | n
COc1ccc2c(c1)CCc1c(C(=O)N3CCCc4ccccc43)noc1-2 | n | n | n | n | n
CCOc1ccccc1NC(=O)CN1CCN(Cc2ccccc2)CC1 | n | n | n | n | n

High-throughput results from PubChem BioAssay.
